A short description of assay [1]: Cell Viability - SK-N-SH (AID 435).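 Note: potency is the fitted concentration of half-maximal effect; compound exposure lasted 40 h at 37 °C.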 The settings on record: SK-N-SH neuroblastoma cell viability qHTS. In short, it runs like this:
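SK-N-SH human neuroblastoma cells (1500/well) were exposed to compounds in complete medium for 40 h at 37 °C, and intracellular ATP was then measured by CellTiter-Glo luminescence. AC50 was taken from Hill fits, normalized to DMSO and 100 uM tamoxifen.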
Background: qHTS replaces the single test concentration by a dilution series.

The nature of assay [2]: Cell Viability - H-4-II-E (AID 543; active = well fitted curve in the direction sought with a large enough effect; an effect the other way counts as inactive or inconclusive; note: % is set by controls: 0 for no effect and ±100 for the full control effect; nearly all actives have a fitted effect of over 35% in size). The method in brief:
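Cells seeded at 1500 per well and rested 5 hr; compounds added; 40 hr incubation at 37 °C; CellTiter-Glo added, 20 min at room temperature; luminescence read. Hill-equation fits gave AC50.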

In assay [3] the target is Estrogen receptor (Homo sapiens) (UniProt P03372). The experiment in a line: qHTS assay for small molecule antagonists of estrogen receptor alpha signaling (AID 588513; active = well fitted curve in the direction sought with a large enough effect in the signal ratio, with a control signal flat, not every such curve was filed as active; the % refers to the signal ratio; note: % is set by controls: 0 for no effect and ±100 for the full control effect). In short, it runs like this: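 ER-alpha-UAS-bla GripTite HEK 293 cells in medium with 2% charcoal/dextran-treated FBS were preincubated 4 h at 37 C, dosed with compound (1:2 titration), stimulated with 0.5nM 17-beta-estradiol for 18 h, then read by CCF4 beta-lactamase fluorescence.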

Assay [4] has the same target. The assay can be described thus: qHTS assay for small molecule agonists of estrogen receptor alpha signaling (AID 588514).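 Note: 0% = vehicle only and 100% = reference agonist; nearly all actives have a fitted effect of over 70% in size.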 In short, it runs like this:
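Efficacy is expressed against 20 nM 17-beta-estradiol (100%) and DMSO basal (0%); EC50 from Hill equation. Assay: beta-lactamase reporter in ER-alpha-UAS-bla HEK 293 cells, 18 h compound incubation, CCF4 detection.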

For assay [5], the target named is Glucocorticoid receptor (Homo sapiens) (UniProt P04150). The assay can be described thus: qHTS assay for small molecule antagonists of glucocorticoid receptor signaling (AID 588533; active = well fitted inhibition curve with a large enough effect in the signal ratio, with a control signal flat, not every such curve was filed as active; the % refers to the signal ratio;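 note: cells stimulated with 2 nM dexamethasone as agonist; % is set by controls: 0 for no effect and ±100 for the full control effect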). In short, it runs like this: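 Antagonist-mode qHTS: compound titrations added to GRE-bla HeLa cells, then dexamethasone 2 nM final; 18 h, 37 C. CCF4 FRET fluorescence normalized to dexamethasone and DMSO; IC50 from Hill fit.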

Assay [6] deals with Vitamin D3 receptor (Homo sapiens) (UniProt P11473). The experiment in a line: qHTS assay for small molecule antagonists of vitamin D receptor signaling (AID 588541).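 Note: receptor activated by calcitriol during compound treatment; % is set by controls: 0 for no effect and ±100 for the full control effect.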 In short, it runs like this:
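VDR-UAS-bla HEK293T cells (2000/well, 2% charcoal-stripped FBS) were treated with titrated compounds plus 1-alpha,25-dihydroxyvitamin D3 (50 nM or 3 nM final) for 16 h at 37 C. CCF4 beta-lactamase fluorescence was read; Hill fits gave IC50.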

The target of assay [7] is Thyroid hormone receptor beta (Homo sapiens) (UniProt P10828). The assay can be described thus: qHTS assay for small molecule antagonists of thyroid hormone receptor beta signaling (AID 588547; active = well fitted inhibition curve with a large enough effect in the signal ratio, with a control signal flat, not every such curve was filed as active; the % refers to the signal ratio;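 note: cells stimulated with 0.4 nM T3 agonist during compound exposure; % is set by controls: 0 for no effect and ±100 for the full control effect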). The settings on record: TR-UAS-bla HEK293, beta-lactamase ratio, antagonist mode, 18 h. The method in brief:
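TR-UAS-bla GripTite HEK293 cells in 2% charcoal/dextran FBS medium were preincubated 4 h at 37 C, given compound (0.59 nM to 92 uM) plus 0.4 nM T3 (final) for 18 h, then CCF4 for 2 h at RT; Hill fit gave IC50.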

Assay [8] can be described thus: qHTS assay for small molecule agonists of the antioxidant response element (ARE) signaling pathway (AID 651741; active = well fitted activation curve with a large enough effect in the signal ratio; the % refers to the signal ratio; note: potency is the fitted concentration of half-maximal effect; for activation: % of control where 0% means no effect). The method in brief: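 Reporter: beta-lactamase under ARE, stably in HepG2. Exposure: 16 h, 37 C, compounds delivered in DMSO by pin tool after 5 h cell preincubation. Readout: FRET substrate fluorescence after 2 h at RT.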
Assay [9] can be described thus: qHTS assay for small molecule activators of the nuclear factor-kappa B (NF-kB) signaling pathway (AID 651749; active = well fitted activation curve with a large enough effect in the signal ratio; the % refers to the signal ratio; note: % of control where 0% means no effect). The settings on record: NF-kB-bla ME-180 cells, beta-lactamase FRET ratio, 16 h; stronger effect = higher value. The method in brief:
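Human ME-180 cervical cells with an NF-kB-bla construct; compounds added via 23 nL pin transfer, DMSO as vehicle; incubation 16 hr. Reporter activity measured by FRET disruption.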

Assay [10] is described as follows: qHTS assay for small molecule disruptors of the mitochondrial membrane potential - 1 hr assay (AID 651754). Note: % is set by controls: 0 for no effect and ±100 for the full control effect; nearly all actives have a fitted effect of over 35% in size. In short, it runs like this:
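Loss of mitochondrial potential shifts the cationic dye from red mitochondrial aggregates to green cytoplasmic monomers. Cells (HepG2) are treated with compound for 1 hr before a 30 min dye incubation at 37C.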

The nature of assay [11]: qHTS assay for small molecule disruptors of the mitochondrial membrane potential - 5 hr assay (AID 651755). Note: % is set by controls: 0 for no effect and ±100 for the full control effect; nearly all actives have a fitted effect of over 40% in size. In short, it runs like this:
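Seed HepG2 overnight, add compound, incubate 5 hr at 37C and 5% CO2, stain 30 min with Mito-MPS, then measure monomer (490/535 nm) and aggregate (540/590 nm) fluorescence.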

The nature of assay [12]: Cell Viability - NIH 3T3 (AID 541; active = well fitted curve in the direction sought with a large enough effect; an effect the other way counts as inactive or inconclusive;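 note: plate controls were DMSO alone for no effect and tamoxifen positive control for full effect; nearly all actives have a fitted effect of over 25% in size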). The settings on record: NIH 3T3 cell viability, qHTS; activity change, negative = cytotoxicity: at 92.2 µM (top of the series). The method in brief: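 Cells seeded at 1000/well, rested 5 hr at 37 °C, then dosed and incubated 40 hr at 37 °C. CellTiter-Glo added, 20 min room temperature, luminescence read. AC50 by Hill fit.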
Assay [13] can be described thus: MultiTox-Fluor Cytotoxicity Assay - LYMP1-001 - Live Cells (AID 947; active = well fitted curve in the direction sought with a large enough effect; an effect the other way counts as inactive or inconclusive;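 note: 0% = DMSO only and full inhibition = tetraoctylammonium bromide control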).
The target in assay [14] is Peroxisome proliferator-activated receptor delta (Homo sapiens) (UniProt Q03181). The experiment in a line: qHTS assay for small molecule agonists of peroxisome proliferator-activated receptor delta signaling (AID 588534).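 Note: 0% = DMSO basal wells and 100% = positive control agonist at 10 µM.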 The method in brief:
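Agonist-mode qHTS; reporter cells, 5 hrs 37 C pre-incubation; compound titration, 18 hrs 37 C; CCF4 dye, 2 hrs RT; fluorescence read. EC50/efficacy via Hill fit.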

Assay [15] is described as follows: qHTS assay for small molecule antagonists of peroxisome proliferator-activated receptor delta signaling (AID 588535; active = well fitted inhibition curve with a large enough effect in the signal ratio, with a control signal flat, not every such curve was filed as active; the % refers to the signal ratio;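 for max response: cells co-treated with a PPAR-delta agonist as stimulator during compound exposure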). The settings on record: HEK293T PPARd-UAS-bla, beta-lactamase FRET ratio, 18 h; 460 nm channel. In short, it runs like this:
(§1)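 Inhibition of PPAR-delta response element-driven beta-lactamase expression is measured in HEK293T cells exposed to a compound titration series for 18 hrs at 37 C. Half-maximal inhibition comes from Hill equation fitting.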

For assay [16], the target named is Peroxisome proliferator-activated receptor delta (Homo sapiens) (UniProt Q03181). Described as above. The method in brief:
as §1

For assay [17], the target named is Peroxisome proliferator-activated receptor gamma (Homo sapiens) (UniProt P37231). The assay can be described thus: qHTS assay for small molecule antagonists of peroxisome proliferator-activated receptor gamma signaling (AID 588537; active = well fitted inhibition curve with a large enough effect in the signal ratio, with a control signal flat, not every such curve was filed as active; the % refers to the signal ratio;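 note: reporter cells co-stimulated with 50 nM rosiglitazone agonist during compound treatment; % of control where 0% means no effect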). In short, it runs like this: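 Compounds are tested as concentration series for inhibition of rosiglitazone-driven (50 nM) reporter expression in GeneBLAzer PPAR-gamma-UAS-bla HEK293 cells. After 16 h at 37 C, CCF4 substrate is added for 2 h at room temperature and blue/green fluorescence is measured.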

The target of assay [18] is Nuclear receptor ROR-gamma (Homo sapiens) (UniProt P51449). The assay can be described thus: qHTS assay for small molecule antagonists of the retinoid-related orphan receptor gamma (ROR-gamma) signaling pathway (AID 651802; active = well fitted curve in the direction sought with a large enough effect; an effect the other way counts as inactive or inconclusive;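 note: CHO cells with doxycycline-induced ROR-gamma expression; % is set by controls: 0 for no effect and ±100 for the full control effect; nearly all actives have a fitted effect of over 60% in size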). In short, it runs like this:
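Steps: cells dispensed; compound or DMSO transferred by pin tool; doxycycline added to induce the ROR response element-driven luciferase; plates held 16hr at 37C; ONE-Glo added and luminescence measured.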

The nature of assay [19]: qHTS assay for small molecule agonists of the antioxidant response element (ARE) signaling pathway measured by Nrf2-dependant transcriptional activity (AID 720636; active = well fitted curve in the direction sought with a large enough effect in the repeat runs; an effect the other way counts as inactive or inconclusive;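 note: HepG2 cells with an ARE-driven luciferase reporter; % of control where 0% means no effect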). In short, it runs like this: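 In HepG2 cells engineered with an Nrf2-responsive luciferase gene, ARE induction was quantified as luminescence after 16 hr compound treatment at 37 C.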
Assay [20] has as its target Glucocorticoid receptor (Homo sapiens) (UniProt P04150). The experiment in a line: qHTS assay for small molecule agonists of glucocorticoid receptor signaling (AID 588532; active = well fitted curve in the direction sought with a large enough effect in the signal ratio, with a control signal flat; the % refers to the signal ratio;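 note: 100% = dexamethasone at 0.1 µM and 0% = DMSO only wells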). The settings on record: HeLa MMTV-bla, beta-lactamase ratio, agonist, 18 h; stronger effect = higher value; percent of dexamethasone control, DMSO zero. The method in brief:
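MMTV-bla HeLa, beta-lactamase reporter; medium with 1% charcoal/dextran-stripped FBS; cpds up to 92 uM, 18 h, 37 C; CCF4 readout 460/530 nm; Hill fit → EC50, efficacy vs 0.1 uM dexamethasone = 100%.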

SMILES strings stand for the structures. Values joined by “and” are separate entries in the source; they are usually repeats but may differ in a detail not shown here. Equal entries are not always repeated. Records with an inconclusive call do not appear. Active and inactive are the calls of the source. Unless noted, calls come from the whole dose curve.

Chain of Peroxisome proliferator-activated receptor delta (Homo sapiens) (Q03181 whole entry, looked up): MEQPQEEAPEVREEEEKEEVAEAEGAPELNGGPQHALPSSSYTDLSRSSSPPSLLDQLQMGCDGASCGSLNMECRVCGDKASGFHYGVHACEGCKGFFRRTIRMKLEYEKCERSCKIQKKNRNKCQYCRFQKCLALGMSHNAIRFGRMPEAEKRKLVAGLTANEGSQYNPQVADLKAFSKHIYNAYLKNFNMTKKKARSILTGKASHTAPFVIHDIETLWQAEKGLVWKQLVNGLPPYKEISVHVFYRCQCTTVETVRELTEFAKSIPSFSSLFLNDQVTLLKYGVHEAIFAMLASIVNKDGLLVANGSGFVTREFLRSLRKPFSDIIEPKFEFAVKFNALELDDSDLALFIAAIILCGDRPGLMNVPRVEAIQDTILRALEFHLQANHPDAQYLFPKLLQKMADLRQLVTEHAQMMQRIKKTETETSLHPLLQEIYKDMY
Chain of Peroxisome proliferator-activated receptor gamma (Homo sapiens) (P37231 whole entry, looked up): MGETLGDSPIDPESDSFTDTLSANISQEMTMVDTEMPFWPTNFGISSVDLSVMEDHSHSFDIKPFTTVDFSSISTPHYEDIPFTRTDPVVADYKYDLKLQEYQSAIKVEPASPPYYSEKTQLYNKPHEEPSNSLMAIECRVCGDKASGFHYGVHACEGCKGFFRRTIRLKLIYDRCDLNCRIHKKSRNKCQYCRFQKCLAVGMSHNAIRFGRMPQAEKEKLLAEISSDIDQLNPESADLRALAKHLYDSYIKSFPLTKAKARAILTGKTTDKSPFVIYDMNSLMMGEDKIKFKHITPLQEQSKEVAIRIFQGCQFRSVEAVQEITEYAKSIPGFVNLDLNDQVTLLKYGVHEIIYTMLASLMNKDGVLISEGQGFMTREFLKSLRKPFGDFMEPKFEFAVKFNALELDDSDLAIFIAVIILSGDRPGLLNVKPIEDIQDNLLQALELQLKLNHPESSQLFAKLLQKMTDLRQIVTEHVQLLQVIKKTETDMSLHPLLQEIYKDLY
Chain of Vitamin D3 receptor (Homo sapiens) (P11473 whole entry, looked up): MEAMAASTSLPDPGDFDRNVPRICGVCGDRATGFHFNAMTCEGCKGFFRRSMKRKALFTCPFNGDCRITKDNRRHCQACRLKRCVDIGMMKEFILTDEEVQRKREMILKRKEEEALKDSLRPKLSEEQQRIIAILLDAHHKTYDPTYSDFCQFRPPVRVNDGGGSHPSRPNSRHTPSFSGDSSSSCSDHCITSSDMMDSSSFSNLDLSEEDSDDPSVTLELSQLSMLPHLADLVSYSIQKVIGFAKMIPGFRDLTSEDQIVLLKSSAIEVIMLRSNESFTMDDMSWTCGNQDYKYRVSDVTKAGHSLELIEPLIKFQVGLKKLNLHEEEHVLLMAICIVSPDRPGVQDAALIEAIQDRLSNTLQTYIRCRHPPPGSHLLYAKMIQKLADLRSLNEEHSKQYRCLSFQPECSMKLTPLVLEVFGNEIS
Chain of Nuclear receptor ROR-gamma (Homo sapiens) (P51449 whole entry, looked up): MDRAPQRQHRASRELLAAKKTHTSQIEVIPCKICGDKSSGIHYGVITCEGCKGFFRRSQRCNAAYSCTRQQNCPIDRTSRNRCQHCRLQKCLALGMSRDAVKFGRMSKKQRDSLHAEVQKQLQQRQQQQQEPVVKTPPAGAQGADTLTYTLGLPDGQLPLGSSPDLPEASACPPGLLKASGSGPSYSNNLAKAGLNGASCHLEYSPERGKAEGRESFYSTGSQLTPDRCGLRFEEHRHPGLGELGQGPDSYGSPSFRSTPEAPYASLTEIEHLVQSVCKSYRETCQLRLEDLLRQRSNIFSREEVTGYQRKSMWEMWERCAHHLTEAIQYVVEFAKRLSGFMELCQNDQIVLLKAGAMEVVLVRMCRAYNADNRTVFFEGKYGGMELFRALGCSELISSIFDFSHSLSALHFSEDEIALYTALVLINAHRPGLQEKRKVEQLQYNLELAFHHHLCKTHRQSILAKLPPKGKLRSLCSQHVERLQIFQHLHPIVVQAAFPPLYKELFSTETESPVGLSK
Chain of Glucocorticoid receptor (Homo sapiens) (P04150 whole entry, looked up): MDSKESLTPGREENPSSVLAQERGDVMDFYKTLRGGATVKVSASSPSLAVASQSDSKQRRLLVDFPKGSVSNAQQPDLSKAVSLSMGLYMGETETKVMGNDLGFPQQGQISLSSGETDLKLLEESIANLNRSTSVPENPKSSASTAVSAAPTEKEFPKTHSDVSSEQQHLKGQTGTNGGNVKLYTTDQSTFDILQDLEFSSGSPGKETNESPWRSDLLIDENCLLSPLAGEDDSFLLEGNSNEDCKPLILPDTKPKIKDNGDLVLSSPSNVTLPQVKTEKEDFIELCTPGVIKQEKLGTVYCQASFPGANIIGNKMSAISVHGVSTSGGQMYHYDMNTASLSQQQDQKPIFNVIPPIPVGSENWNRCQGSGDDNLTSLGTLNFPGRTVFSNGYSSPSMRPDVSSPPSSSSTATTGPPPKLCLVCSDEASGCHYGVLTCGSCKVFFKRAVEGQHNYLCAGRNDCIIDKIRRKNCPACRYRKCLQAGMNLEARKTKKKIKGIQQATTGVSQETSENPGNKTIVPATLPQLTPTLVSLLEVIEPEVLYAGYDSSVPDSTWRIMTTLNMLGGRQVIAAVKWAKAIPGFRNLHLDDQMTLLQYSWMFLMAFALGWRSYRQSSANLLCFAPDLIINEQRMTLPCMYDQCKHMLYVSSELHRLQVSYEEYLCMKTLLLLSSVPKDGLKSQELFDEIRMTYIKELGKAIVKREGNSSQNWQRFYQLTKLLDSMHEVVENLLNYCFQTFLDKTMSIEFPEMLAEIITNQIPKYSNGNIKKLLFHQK
Chain of Estrogen receptor (Homo sapiens) (P03372 whole entry, looked up): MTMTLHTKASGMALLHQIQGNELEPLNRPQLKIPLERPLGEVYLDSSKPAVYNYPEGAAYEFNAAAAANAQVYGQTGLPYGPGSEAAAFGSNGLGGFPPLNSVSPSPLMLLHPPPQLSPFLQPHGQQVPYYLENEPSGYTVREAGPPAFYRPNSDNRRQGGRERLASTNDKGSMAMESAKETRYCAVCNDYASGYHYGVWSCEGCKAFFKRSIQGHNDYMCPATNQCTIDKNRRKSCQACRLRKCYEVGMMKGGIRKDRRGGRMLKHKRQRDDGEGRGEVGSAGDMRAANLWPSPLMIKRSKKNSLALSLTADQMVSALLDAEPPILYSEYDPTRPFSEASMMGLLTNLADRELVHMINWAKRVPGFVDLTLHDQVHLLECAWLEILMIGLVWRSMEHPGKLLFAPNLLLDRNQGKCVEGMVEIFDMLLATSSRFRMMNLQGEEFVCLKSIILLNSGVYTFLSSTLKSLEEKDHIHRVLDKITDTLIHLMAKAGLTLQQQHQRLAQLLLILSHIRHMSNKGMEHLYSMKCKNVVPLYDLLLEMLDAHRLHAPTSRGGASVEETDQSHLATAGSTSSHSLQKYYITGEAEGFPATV
Chain of Thyroid hormone receptor beta (Homo sapiens) (P10828 whole entry, looked up): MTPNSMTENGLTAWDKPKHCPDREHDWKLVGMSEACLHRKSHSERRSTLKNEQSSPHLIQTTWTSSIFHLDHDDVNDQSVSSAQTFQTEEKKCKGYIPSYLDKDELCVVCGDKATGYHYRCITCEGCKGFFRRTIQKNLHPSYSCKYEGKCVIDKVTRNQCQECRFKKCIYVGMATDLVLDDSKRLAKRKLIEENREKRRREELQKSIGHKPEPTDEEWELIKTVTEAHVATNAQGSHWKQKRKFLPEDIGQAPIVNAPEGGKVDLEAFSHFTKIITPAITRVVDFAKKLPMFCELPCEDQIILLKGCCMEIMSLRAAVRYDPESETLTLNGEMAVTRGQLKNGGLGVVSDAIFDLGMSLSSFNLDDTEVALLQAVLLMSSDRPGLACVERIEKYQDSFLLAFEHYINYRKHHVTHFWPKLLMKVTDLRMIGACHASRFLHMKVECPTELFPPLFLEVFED

Regarding `CCCC[N+](=O)[O-]`, in assay [1], the Potency is > 92 µM (inactive). The Potency entry in assay [2], in assay [3], in assay [4], in assay [8], in [10] and in [11] was “inactive” in each case. Further, the outcome in assay [5] and in assay [6] was inactive. For the same molecule, the activity change % (negative = inhibition) in [7] is 2.77% (inactive). Also, the activation in assay [9] was -0.304% (inactive).
For the molecule `ClC(Br)Br`, the Potency in assay [1] was > 92 µM (inactive). Besides, the Potency result in [12], in [3], in [4], in assay [17], in assay [10] and in [11] was “inactive” throughout. The Potency entry in assay [18] and in assay [19] was “inactive” throughout. For the same molecule, the outcome in assay [13], in assay [14] and in assay [16] was inactive. Further, in assay [15], the max response came to 2.53%. The activation in [9] is 1.19% (inactive).
`c1ccc(N=NNc2ccccc2)cc1`: the Potency in assay [1] is > 92 µM (inactive); in assay [8] it was 26.6 µM (active) and 9.69 µM (active). Moreover, the Potency result in [12], in assay [2], in assay [3], in [4] and in assay [18] was “inactive” in each case. The molecule was called inactive in assay [13], in assay [14], in assay [16] and in assay [6]. The max response in assay [15] was -9.27% and 22.4%. The activity change % (negative = inhibition) in assay [7] was 0.0148% (inactive).
In the case of `COC(=O)c1ccccc1N`, the Potency in assay [1] was > 92 µM (inactive). For the same molecule, the Potency result in [2], in assay [17], in assay [18] and in assay [19] was “inactive” each time. The figures for the activation in assay [20] and in assay [9] were -6.23% (inactive) and -0.425% (inactive), respectively. Also, the molecule was called inactive in [5] and in assay [16]. The max response in assay [15] was -46.7%. In assay [7], the activity change % (negative = inhibition) was -1.98% (inactive).
Take `CC(C)Br`: in [1], the Potency is > 92 µM (inactive). The Potency entry in [12], in assay [2], in assay [3], in assay [4], in [17] and in assay [8] was “inactive” in each case. The Potency entry in assay [10], in assay [11] and in [18] was “inactive” each time. For the same molecule, the result in assay [13] and in assay [6] was inactive.
Take `c1ccc(NNc2ccccc2)cc1`: in assay [1], the Potency was > 92 µM (inactive). Also, the Potency entry in assay [2], in assay [8], in [11], in [18] and in assay [19] was “inactive” throughout. The molecule was called inactive in [13], in assay [14], in assay [16] and in assay [6]. Moreover, the activation in assay [20] was 1.14% (inactive) and -8.47% (inactive); in assay [9], 0.182% (inactive) and 3.71% (inactive). Also, the max response in assay [15] is 13.2% and 5.7%.
In the case of `O=c1ccc(=O)[nH][nH]1`, in [1], the Potency is > 92 µM (inactive). For the same molecule, the Potency result in assay [12], in assay [2], in assay [17], in [11], in [18] and in [19] was “inactive” in each case. The molecule was called inactive in assay [13] and in [6]. For the same molecule, in [9], the activation was -0.7% (inactive) and 1.42% (inactive).

The record behind these values is PubChem BioAssay (NCATS).
